Shown are actives, neighbours in structure and some others; about 3% of the full set was active somewhere.
TRAIL sens C8 = sensitizes caspase-8 expressing cells to TRAIL; AID 624354; hit rate 1% among 360,000; NB7+C8 cells + TRAIL, ATPlite viability luminescence; inhibition (viability loss, TRAIL sensitization), % at 10 µM;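 active = compounds causing at least 50% loss of cell viability in the single-dose screen, relative to plate controls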
SENP8 block-1 = inhibitors of human SENP8 protease. Q96LD8. hit rate 1.2% among 330,000. inhibition, % at 10 µM. purified SENP8, Z-RLRGG-aminoluciferin cleavage, luminescence; in the data active = inhibition above about 50%
Target sequence (Q96LD8 whole entry, looked up): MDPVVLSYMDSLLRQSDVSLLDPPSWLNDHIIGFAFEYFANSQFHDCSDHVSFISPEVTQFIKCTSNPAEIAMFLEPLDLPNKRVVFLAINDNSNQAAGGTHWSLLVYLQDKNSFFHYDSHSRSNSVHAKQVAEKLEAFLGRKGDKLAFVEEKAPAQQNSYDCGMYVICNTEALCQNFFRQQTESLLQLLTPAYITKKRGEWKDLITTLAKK
SENP6 inh = inhibitors of human SENP6 protease | inhibition, % at 10 µM | Q9GZR1 | hit rate 1.8% among 330,000 | Recombinant SENP6 catalytic domain, aminoluciferin luminescence;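 active = inhibition above about 50% at the single tested dose, limit read from the data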
PPC-1+TRAIL kill = kills PPC-1 cancer cells in the presence of TRAIL | cell killing (% activity), % at 4 µM or 5 µM | PPC-1 cells + TRAIL, ATPLite viability luminescence | AID 1443 | hit rate 0.41% among 220,000;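 active = cell killing above 50% in the first pass at 4 µM, then a duplicate retest at 5 µM averaging 50% or more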
SENP7 block = inhibitors of human SENP7 protease; Q9BQF6; hit rate 1.5% among 330,000; inhibition, % at 5 µM; recombinant SENP7, Z-RLRGG-aminoluciferin luminescence, 40 min;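 active = inhibition above about 50% at the single test dose, limit read from the data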
Target sequence (Q9BQF6 706-1050 limits assumed): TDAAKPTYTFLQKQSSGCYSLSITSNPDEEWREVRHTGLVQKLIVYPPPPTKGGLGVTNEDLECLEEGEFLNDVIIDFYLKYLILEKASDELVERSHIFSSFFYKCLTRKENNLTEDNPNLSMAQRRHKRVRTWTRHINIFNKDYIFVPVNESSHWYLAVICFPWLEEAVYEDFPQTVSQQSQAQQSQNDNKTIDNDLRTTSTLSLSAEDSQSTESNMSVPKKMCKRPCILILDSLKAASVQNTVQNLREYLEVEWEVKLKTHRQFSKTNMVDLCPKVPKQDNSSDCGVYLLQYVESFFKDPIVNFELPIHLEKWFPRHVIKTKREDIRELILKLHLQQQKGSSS
SENP8 block-2 = SENP8 (human) protease inhibition. Q96LD8. recombinant SENP8, Nedd8 substrate fluorescence. inhibition, % at 20 µM. hit rate 0.64% among 360,000; in the data active = inhibition mostly above about 40%, no sharp cut-off; inactive = mostly below about 27%
SENP8 confirm = human SENP8 inhibition, confirmed. AID 488912. Recombinant SENP8, Z-RLRGG-aminoluciferin luminescence, 60 min. inhibition, % at 12.5 µM. hit rate 40% among 6,200. shares compounds with SENP7 block;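 active = mean inhibition across replicates above about 50%, limit read from the data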
SENP6 conf = human SENP6 inhibition, confirmed. shares compounds with SENP7 block. recombinant SENP6, Z-RLRGG-aminoluciferin luminescence. inhibition, % at 12.5 µM. hit rate 58% among 6,200. AID 488915
SENP7 conf = confirmation of human SENP7 protease inhibitors. shares compounds with SENP7 block. recombinant SENP7, Z-RLRGG-aminoluciferin luminescence, 40 min. inhibition, % at 12.5 µM. hit rate 69% among 6,200. AID 488917
Casp3 SENP sel = inhibits human caspase-3 in SENP selectivity test. shares compounds with SENP7 block. hit rate 60% among 6,200. AID 488918. inhibition, % at 12.5 µM. purified caspase-3, Z-DEVD-aminoluciferin luminescence, 60 min;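 active = mean inhibition above about 50%, limit read from the data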
Luc interf = counter-screen for SENP inhibitors: luminescence interference; shares compounds with SENP7 block; Pre-incubated SENP8/Z-RLRGG-aminoluciferin, luciferase luminescence interference; inhibition, % at 12.5 µM; hit rate 39% among 6,200; AID 488919;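 active = mean inhibition above about 50% when retested at one dose, limit read from the data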
Hits are given with their value; – = inactive; · = no result given.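 The calls were made as follows, unless noted: active = mean inhibition above about 50% in the one-dose retest (limit read from the data); inactive = the rest.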

SMILES | TRAIL sens C8 | SENP8 block-1 | SENP6 inh | PPC-1+TRAIL kill | SENP7 block | SENP8 block-2 | SENP8 confirm | SENP6 conf | SENP7 conf | Casp3 SENP sel | Luc interf
COc1nc(C)ccc1-c1noc(-c2cccs2)n1 | – | – | 62.4 | – | 70.0 | – | – | – | 83.8 | – | –
CN(C)CCCN(C(=O)c1ccc(S(=O)(=O)N2CCc3ccccc3C2)cc1)c1nc2c(F)cc(F)cc2s1 | – | – | – | · | – | – | · | · | · | · | ·
CCCNC(=O)c1cc(C2CCCN(C(=O)c3cc(F)ccc3C)C2)on1 (stereo unspecified) | – | · | · | · | · | – | · | · | · | · | ·
CC(C)(C)NC(=O)COc1ccc(-c2ccccc2)cc1 | – | – | 51 | – | – | – | – | – | 62 | – | –
O=C(CCC(=O)c1ccc(Cl)s1)Nc1ncccc1O | – | – | – | · | – | – | · | · | · | · | ·
c1ccc(-c2nc(C3CCCCC3)no2)cc1 | – | – | 59 | – | – | – | – | – | 57 | – | –
O=C(CN1C(=O)c2ccccc2C1=O)NC1CCS(=O)(=O)C1 (stereo unspecified) | – | · | · | · | · | – | · | · | · | · | ·
O=C(Cc1ccc(Cl)cc1)Nc1ccccn1 | – | – | – | · | – | – | · | · | · | · | ·
Cn1c(-c2ccccc2)cc2onc(-c3ccccc3)c2c1=O | 81 | 95 | 95 | · | 95 | – | – | – | 55 | – | –
Cc1cccc(CSc2nc(N)c(C#N)c(-c3cccs3)c2C#N)c1 | – | – | – | – | – | – | · | · | · | · | ·
CCS(=O)(=O)N1CCC(C(=O)Nc2ccc(C(C)=O)cc2)CC1 | – | – | – | · | – | – | · | · | · | · | ·
Cc1ccc(NC(=O)c2sccc2C)nc1 | – | 92 | 99 | · | 99 | – | 94 | 95 | 102 | 98 | 92
CCOc1ccc(C(=O)Nc2ccc3c(c2)OCCO3)cc1 | 55 | 71 | 84 | · | 86 | – | – | 77 | 95 | 87 | 69
COc1ccc(OC(=O)c2ccc3nsnc3c2)cc1 | – | – | – | – | 59 | – | – | – | – | – | –
COc1ccc(NCC(=O)Nc2c(C)cccc2C)cc1S(=O)(=O)N1CCOCC1 | – | · | · | · | · | – | · | · | · | · | ·
Cc1ccc(/C([O-])=C(/C(=S)NCc2ccco2)[n+]2ccccc2)cc1 | · | – | – | – | – | · | · | · | · | · | ·
CCN(CC)C(=O)C1=C(C)N(CCCOC)C(=O)C(CC(=O)NC(c2ccccc2)c2ccccc2)C1 (stereo unspecified) | – | · | · | · | · | – | · | · | · | · | ·
O=C(c1ccccc1)c1nnc(-c2ccncc2)o1 | – | – | 57.9 | – | 56.6 | – | 67.7 | 63.7 | 86.5 | 88.2 | 56.8
CC(C)C[C@H]1CN(CCCC[C@@H]2CNC(=O)C(=O)N2CCc2ccccc2)C(=O)C(=O)N1CCc1ccc(O)cc1 | – | · | · | · | · | – | · | · | · | · | ·
O=C(Nc1cccnc1)c1cc(-c2ccc(Br)cc2)on1 | – | – | – | – | 83.9 | – | – | – | – | – | –
O=C(CSCc1ccco1)N1CCc2ccccc21 | – | – | 56.5 | · | – | – | – | – | 79.0 | 67.5 | 58.5
Cc1ccc(/C(N)=N/OC(=O)c2ccc3c(c2)OCO3)cc1 | – | 59.9 | 71.4 | – | – | – | – | – | 87.0 | 80.7 | –
CCN1CCN(c2nc(N)c([N+](=O)[O-])c(Nc3cccc(C)c3)n2)CC1 | – | – | – | – | – | – | · | · | · | · | ·
Cc1cc(C(=O)Nc2ccc(N3CCCC3)c(Cl)c2)ccc1[N+](=O)[O-] | – | – | 60 | – | 52 | – | – | – | 65 | – | –
O=C(CCCCCNC(=O)c1ccccc1)N=Nc1c(O)[nH]c2c(Br)cc(Br)cc12 | · | – | – | – | – | · | · | · | · | · | ·
SMILES | TRAIL sens C8 | SENP8 block-1 | SENP6 inh | PPC-1+TRAIL kill | SENP7 block | SENP8 block-2 | SENP8 confirm | SENP6 conf | SENP7 conf | Casp3 SENP sel | Luc interf
CCOC(=O)c1c(N)sc(C(N)=O)c1C | – | – | – | – | – | – | · | · | · | · | ·
CN1CCN(c2c([N+](=O)[O-])cnc3ccccc23)CC1 | – | – | – | · | – | – | · | · | · | · | ·
COc1cc([N+](=O)[O-])cc(/C=N/NC(=O)c2cncc(Br)c2)c1O | – | 64 | 89 | – | 67 | – | 81 | 76 | 96 | 84 | 52
Cc1ccsc1C=Nc1ccc(O)cc1 | – | – | 68 | – | – | 97 | – | – | – | – | –
CC(CC(=O)OCC(=O)NCc1ccc(Cl)cc1)c1ccccc1 (stereo unspecified) | – | – | – | · | – | – | · | · | · | · | ·
COc1ccc2nc(-c3ccc(N)cc3)[nH]c2c1 | – | 53.5 | 75.4 | – | 82.8 | – | 68.0 | 61.0 | 91.3 | 86.3 | 74.5
COc1ccc(C(=O)Nc2ccc(N3CCCCC3)cc2)cc1Br | – | – | – | – | 68 | – | – | – | – | – | –
c1ccc(-c2noc(-c3cccnc3)n2)nc1 | – | – | – | – | 57 | – | 51 | – | 78 | 85 | 58
O=C1CCC(/C=C/c2ccccc2)=NN1Cc1ccccc1 | – | – | – | – | – | – | · | · | · | · | ·
O=C(c1cc(-c2cccs2)on1)N1CCc2ccccc2C1 | – | – | – | – | 52 | – | – | – | – | – | –
CC(=O)c1ccc(NC(=O)c2cnn3ccccc23)cc1 | – | – | 56 | – | – | – | – | – | 73 | 73 | 60
C/C(=N\Nc1nc2ccccc2s1)c1cccs1 | 67 | 75 | 60 | – | 84 | – | 92 | 91 | 98 | 60 | –
COc1ccc(S(=O)(=O)N2CCCC(C(=O)NCc3cccnc3)C2)cc1OC (stereo unspecified) | – | – | – | · | – | – | · | · | · | · | ·
Cc1c(NC(=O)c2ccccc2N)cccc1C(=O)O | – | – | 56 | – | 71 | – | 74 | 68 | 89 | – | –
COC(=O)Nc1ccc(S(=O)(=O)NC2CCCCC2)cc1 | – | – | – | · | – | – | · | · | · | · | ·
O=C(Nc1ccc2oc(-c3ccccc3F)nc2c1)c1ccccc1F | – | – | – | · | – | – | · | · | · | · | ·
O=C(Nc1ccc2ccccc2c1)c1onc2c1CCCC2 | – | 65 | 80 | – | 52 | – | – | 82 | 93 | 60 | –
CCOC(=O)Cn1c2ccc(C)cc2c2nc(C)sc21 | – | – | 51 | – | – | – | – | – | – | – | –
COC(=O)c1sc(NC(=S)NC(=O)c2ccccc2Cl)nc1C | – | – | 61.5 | – | – | – | – | – | – | – | –

Compound activity deposited in PubChem BioAssay by Sanford-Burnham Center for Chemical Genomics.
